According to PubChem BioAssay (EPA / NIEHS):
Activity calls are given as the source filed them. Rule for the calls: active = hit-call score of the fitted dose curve at least 0.9, where 1 is the maximum; inactive = score below 0.9.

Legend:
Settings in all cases: mRNA level, 48 h; actives raise or lower the signal
CYP4A11 (gene 1579) = assay: LTEA_HepaRG_CYP4A11: Life Technologies and Expression Analysis (LTEA) Assay for CYP4A11 using HepaRG (AID 2283486)
Procedure, shortened: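 Differentiated HepaRG cells, 48 h after plating, exposed in duplicate for 48 h to 8 half-log concentrations up to 100 uM in 0.5% DMSO in serum-free induction medium. CYP4A11 mRNA measured by TaqMan qRT-PCR, normalized to ACTB, GAPDH and POLR2A.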

[1] = read-out: Cytochrome P450 3A4 (Homo sapiens) (UniProt P08684); assay: LTEA_HepaRG_CYP3A4: Life Technologies and Expression Analysis (LTEA) Assay for CYP3A4 using HepaRG (AID 2283487)
Procedure, shortened: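 Differentiated HepaRG cells, plated 48 h, then dosed 48 h in serum-free induction medium with 0.5% DMSO, 8 half-log concentrations up to 100 uM, duplicate. CYP3A4 mRNA by qRT-PCR, normalized to ACTB/GAPDH/POLR2A; bidirectional fit versus DMSO.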

[2] = read-out: DNA damage-inducible transcript 3 (DDIT3), DDIT3 (gene 1649); assay: LTEA_HepaRG_DDIT3: Life Technologies and Expression Analysis (LTEA) Assay for DNA damage-inducible transcript 3 (DDIT3) using HepaRG (AID 2283488)
Procedure, shortened: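 Eight-point concentration-response (100 uM highest, half-log dilutions) in HepaRG, 48 h, duplicate wells. Endpoint: qRT-PCR mRNA, normalized (ACTB, GAPDH, POLR2A), bidirectional fitting with DMSO as baseline.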

[3] = read-out: Pro-epidermal growth factor (Homo sapiens) (UniProt P01133); assay: LTEA_HepaRG_EGF: Life Technologies and Expression Analysis (LTEA) Assay for Epidermal growth factor (EGF) using HepaRG (AID 2283489)
Procedure, shortened: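 HepaRG cells (~100,000/well, 48 h pre-culture) exposed in duplicate for 48 h in serum-free induction medium to 8 half-log concentrations up to 100 uM in 0.5% DMSO. EGF mRNA by qRT-PCR, normalized to ACTB/GAPDH/POLR2A; bidirectional fit versus DMSO.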

[4] = read-out: Early growth response protein 1 (EGR1) transcription factor, EGR1 (gene 1958); assay: LTEA_HepaRG_EGR1: Life Technologies and Expression Analysis (LTEA) Assay for Early growth response protein 1 (EGR1) transcription factor using HepaRG (AID 2283490)
Procedure, shortened: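 EGR1 expression change in human HepaRG after 48 h chemical exposure, assessed by housekeeping-normalized qRT-PCR; concentration-response up to 100 uM, fitted in both directions against DMSO controls.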

[5] = read-out: Ezrin (EZR), EZR (gene 7430); assay: LTEA_HepaRG_EZR: Life Technologies and Expression Analysis (LTEA) Assay for Ezrin (EZR) using HepaRG (AID 2283491)
Procedure, shortened: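 EZR transcript levels came from Fluidigm qRT-PCR and were normalized to three housekeeping genes after 48 h chemical exposure of HepaRG cells. Dosing used an 8-point half-log series with a 100 uM top concentration in 0.5% DMSO, tested in duplicate; both directions were fitted versus vehicle.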

[6] = read-out: Cytochrome P450 3A7 (Homo sapiens) (UniProt P24462); assay: LTEA_HepaRG_CYP3A7: Life Technologies and Expression Analysis (LTEA) Assay for CYP3A7 using HepaRG (AID 2283492)
Procedure, shortened: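 Differentiated HepaRG cells in serum-free induction medium exposed 48 h in duplicate to 8-point half-log series from 100 uM top in 0.5% DMSO. CYP3A7 mRNA by qRT-PCR, normalized to ACTB/GAPDH/POLR2A, bidirectional fit versus DMSO.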

CYP3A5 (gene 1577) = assay: LTEA_HepaRG_CYP3A5: Life Technologies and Expression Analysis (LTEA) Assay for CYP3A5 using HepaRG (AID 2283493)
Procedure, shortened: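 Readout was CYP3A5 mRNA by qRT-PCR. HepaRG cultures were exposed for 48 h in serum-free induction medium to chemicals at up to 100 uM, and responses were fitted in both directions relative to DMSO vehicle.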

[7] = read-out: Fatty Acid-Binding Protein 1 (FABP1), FABP1 (gene 2168); assay: LTEA_HepaRG_FABP1: Life Technologies and Expression Analysis (LTEA) Assay for Fatty Acid-Binding Protein 1 (FABP1) using HepaRG (AID 2283494)
Procedure, shortened: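 Values reflect bidirectional concentration-response fitting of FABP1 mRNA change against 0.5% DMSO controls. Human HepaRG cultures received eight half-log doses (top 100 uM) for 48 h; expression quantified by TaqMan qRT-PCR with housekeeping-gene normalization.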

[8] = read-out: Cytochrome P450 4A22 (Homo sapiens) (UniProt Q5TCH4); assay: LTEA_HepaRG_CYP4A22: Life Technologies and Expression Analysis (LTEA) Assay for Cytochrome P450 4A22 (CYP4A22) using HepaRG (AID 2283495)
Procedure, shortened: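 Differentiated HepaRG cells in serum-free induction medium exposed 48 h in duplicate to eight half-log concentrations up to 100 uM in 0.5% DMSO. CYP4A22 mRNA quantified by TaqMan qRT-PCR, normalized to ACTB, GAPDH and POLR2A; bidirectional fit versus DMSO.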

[9] = read-out: Cytochrome P450 7A1 (Homo sapiens) (UniProt P22680); assay: LTEA_HepaRG_CYP7A1: Life Technologies and Expression Analysis (LTEA) Assay for Cytochrome P450 7A1 (CYP7A1) using HepaRG (AID 2283496)
Procedure, shortened: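 Using 0.5% DMSO as vehicle and baseline, chemicals were tested in duplicate over an 8-point range from 100 uM on HepaRG cells for 48 h; qRT-PCR signals were normalised to ACTB, GAPDH and POLR2A.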

[10] = read-out: Glutathione S-Transferase (GSTA2), GSTA2 (gene 2939); assay: LTEA_HepaRG_GSTA2: Life Technologies and Expression Analysis (LTEA) Assay for Glutathione S-Transferase (GSTA2) using HepaRG (AID 2283497)
Procedure, shortened: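 Oxidative-stress marker GSTA2 is quantified by TaqMan qRT-PCR in HepaRG cultures treated 48 h across an eight-point range to 100 uM. Expression is normalized to endogenous controls and compared with 0.5% DMSO vehicle.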

[11] = read-out: Glutamate-cysteine ligase catalytic (GCLC), GCLC (gene 2729); assay: LTEA_HepaRG_GCLC: Life Technologies and Expression Analysis (LTEA) Assay for Glutamate-cysteine ligase catalytic (GCLC) using HepaRG (AID 2283498)
Procedure, shortened: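 Oxidative-stress marker GCLC is measured as mRNA change in human HepaRG liver cells after 48 h chemical treatment in 0.5% DMSO, eight concentrations from 100 uM. Activity is fitted bidirectionally against vehicle.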

[12] = read-out: growth arrest and DNA damage 45 (GADD45G), GADD45G (gene 10912); assay: LTEA_HepaRG_GADD45G: Life Technologies and Expression Analysis (LTEA) Assay for growth arrest and DNA damage 45 (GADD45G) using HepaRG (AID 2283499)
Procedure, shortened: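 Differentiated human HepaRG cells, 48 h post-plating, exposed 48 h in serum-free induction medium to 8 half-log concentrations (top 100 uM, 0.5% DMSO) in duplicate. GADD45G mRNA measured by Fluidigm TaqMan qRT-PCR, normalized to ACTB, GAPDH, POLR2A; bidirectional fit versus DMSO.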

[13] = read-out: Glutamate-cysteine ligase regulatory (GCLM), GCLM (gene 2730); assay: LTEA_HepaRG_GCLM: Life Technologies and Expression Analysis (LTEA) Assay for Glutamate-cysteine ligase regulatory (GCLM) using HepaRG (AID 2283500)
Procedure, shortened: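 In this multiplexed HepaRG gene-expression assay, GCLM mRNA change after 48 h treatment (8 concentrations, max 100 uM) was scored against DMSO by bidirectional curve fitting.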

[14] = read-out: Glutathione S-transferase M3 (GSTM3), GSTM3 (gene 2947); assay: LTEA_HepaRG_GSTM3: Life Technologies and Expression Analysis (LTEA) Assay for Glutathione S-transferase M3 (GSTM3) using HepaRG (AID 2283501)
Procedure, shortened: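 Differentiated human HepaRG cells were exposed in duplicate for 48 h in serum-free induction medium, 8 points from 100 uM top in half-log steps, 0.5% DMSO. GSTM3 mRNA was measured by TaqMan qRT-PCR, normalized to ACTB, GAPDH and POLR2A; bidirectional fit versus DMSO.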

[15] = read-out: Heat shock 70 kDa protein 1 (HSPA1A), gene 3303; assay: LTEA_HepaRG_HSPA1A: Life Technologies and Expression Analysis (LTEA) Assay for Heat shock 70 kDa protein 1 (HSPA1A) using HepaRG (AID 2283502)
Procedure, shortened: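 An oxidative-stress marker readout: HepaRG cells treated 48 h in duplicate with an eight-point series (highest 100 uM) had HSPA1A mRNA quantified by TaqMan qRT-PCR. Activity was fitted in both directions using 0.5% DMSO as baseline.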

[16] = read-out: Hypoxia-inducible factor 1-alpha (Homo sapiens) (UniProt Q16665); assay: LTEA_HepaRG_HIF1A: Life Technologies and Expression Analysis (LTEA) Assay for Hypoxia-inducible factor 1 (HIF1A) Trancription factor using HepaRG (AID 2283503);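 note: HIF1A transcript by TaqMan qRT-PCR normalized to ACTB GAPDH and POLR2A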
Procedure, shortened: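 Gain- or loss-of-signal HIF1A mRNA changes are fitted against a DMSO baseline. HepaRG cultures receive eight concentrations, highest 100 uM, for 48 h in serum-free induction medium with 0.5% DMSO.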

[17] = read-out: 3-Hydroxy-3-Methylglutaryl-CoA Synthase 2 (HMGCS2), HMGCS2 (gene 3158); assay: LTEA_HepaRG_HMGCS2: Life Technologies and Expression Analysis (LTEA) Assay for 3-Hydroxy-3-Methylglutaryl-CoA Synthase 2 (HMGCS2) using HepaRG (AID 2283504)
Procedure, shortened: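 Human HepaRG cells in serum-free induction medium were exposed in duplicate for 48 h to 8-point half-log series from 100 uM top in 0.5% DMSO. HMGCS2 mRNA measured by TaqMan qRT-PCR, normalised to ACTB, GAPDH, POLR2A; bidirectional fit versus DMSO.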

HGF (gene 3082) = assay: LTEA_HepaRG_HGF: Life Technologies and Expression Analysis (LTEA) Assay for Hepatocyte Growth Facto (HGF) using HepaRG (AID 2283505)
Procedure, shortened: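 Differentiated HepaRG cells in serum-free induction medium exposed 48 h in duplicate, 8 half-log concentrations from 100 uM in 0.5% DMSO. HGF mRNA by qRT-PCR, normalised to ACTB, GAPDH, POLR2A; bidirectional fitting.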

Measured: AC50

Chain of Cytochrome P450 3A7 (Homo sapiens) (P24462 whole entry, looked up): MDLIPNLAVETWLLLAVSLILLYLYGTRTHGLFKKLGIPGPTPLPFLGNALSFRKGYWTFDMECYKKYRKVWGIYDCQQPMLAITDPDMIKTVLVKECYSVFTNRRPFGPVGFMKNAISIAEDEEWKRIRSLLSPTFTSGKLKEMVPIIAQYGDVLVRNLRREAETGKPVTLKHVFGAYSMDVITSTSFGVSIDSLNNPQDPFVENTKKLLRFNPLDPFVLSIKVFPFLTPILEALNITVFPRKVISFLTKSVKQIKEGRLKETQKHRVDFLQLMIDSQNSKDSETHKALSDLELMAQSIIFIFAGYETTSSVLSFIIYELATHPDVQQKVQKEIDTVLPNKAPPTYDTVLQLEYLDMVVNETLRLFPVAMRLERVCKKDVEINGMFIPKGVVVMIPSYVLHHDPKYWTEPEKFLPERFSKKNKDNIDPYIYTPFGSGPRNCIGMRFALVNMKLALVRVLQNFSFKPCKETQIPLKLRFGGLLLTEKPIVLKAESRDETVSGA
Chain of Cytochrome P450 3A4 (Homo sapiens) (P08684 whole entry, looked up): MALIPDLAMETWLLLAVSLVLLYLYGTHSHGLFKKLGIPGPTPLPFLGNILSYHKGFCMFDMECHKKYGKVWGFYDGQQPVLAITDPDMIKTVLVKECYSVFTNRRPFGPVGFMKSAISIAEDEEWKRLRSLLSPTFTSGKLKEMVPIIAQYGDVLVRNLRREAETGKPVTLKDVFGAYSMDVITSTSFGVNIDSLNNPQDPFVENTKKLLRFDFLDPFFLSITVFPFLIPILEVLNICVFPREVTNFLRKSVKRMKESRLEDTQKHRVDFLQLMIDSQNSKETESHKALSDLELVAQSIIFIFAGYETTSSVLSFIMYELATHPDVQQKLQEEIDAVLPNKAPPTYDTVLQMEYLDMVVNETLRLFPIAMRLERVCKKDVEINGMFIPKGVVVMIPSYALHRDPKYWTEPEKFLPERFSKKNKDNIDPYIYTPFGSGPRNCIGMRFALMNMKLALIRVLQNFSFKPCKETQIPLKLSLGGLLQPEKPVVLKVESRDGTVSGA
Chain of Hypoxia-inducible factor 1-alpha (Homo sapiens) (Q16665 whole entry, looked up): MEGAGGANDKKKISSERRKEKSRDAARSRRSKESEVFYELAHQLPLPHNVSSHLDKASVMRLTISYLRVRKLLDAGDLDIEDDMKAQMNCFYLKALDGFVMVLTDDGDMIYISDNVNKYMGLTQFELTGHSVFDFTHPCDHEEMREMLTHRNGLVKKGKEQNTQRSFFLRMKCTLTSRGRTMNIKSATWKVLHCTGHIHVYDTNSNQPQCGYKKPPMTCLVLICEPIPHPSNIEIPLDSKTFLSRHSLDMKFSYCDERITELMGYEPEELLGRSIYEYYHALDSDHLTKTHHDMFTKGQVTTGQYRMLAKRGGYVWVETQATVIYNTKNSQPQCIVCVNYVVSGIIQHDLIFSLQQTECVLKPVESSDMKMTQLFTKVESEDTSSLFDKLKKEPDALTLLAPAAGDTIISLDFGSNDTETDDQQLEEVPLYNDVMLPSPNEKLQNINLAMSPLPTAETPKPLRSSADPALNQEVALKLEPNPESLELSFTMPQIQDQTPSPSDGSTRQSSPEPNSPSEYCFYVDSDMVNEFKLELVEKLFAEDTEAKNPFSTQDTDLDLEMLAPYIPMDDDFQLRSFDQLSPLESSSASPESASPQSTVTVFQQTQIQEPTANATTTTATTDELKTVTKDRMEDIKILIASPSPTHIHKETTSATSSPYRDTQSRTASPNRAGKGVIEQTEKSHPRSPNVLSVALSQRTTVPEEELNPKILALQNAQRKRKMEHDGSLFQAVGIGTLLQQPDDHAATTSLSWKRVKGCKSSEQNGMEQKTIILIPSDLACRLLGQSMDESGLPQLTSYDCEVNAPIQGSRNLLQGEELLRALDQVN

CCOC(=O)NCCOc1ccc(Oc2ccccc2)cc1
active: CYP4A11 (gene 1579) 84.1 µM | [1] 87.8 µM | [2] 89 µM | CYP3A5 (gene 1577) 84.8 µM | [7] 79.1 µM | [8] 83.2 µM | [9] 83.9 µM | [10] 88.5 µM | [12] 73.5 µM | [13] 82.4 µM | [17] 77.1 µM
inactive: [3] | [4] | [5] | [6] | [11] | [14] | [15] | [16] | HGF (gene 3082)

COCCO
not listed: [3] | [8] | [9] | HGF (gene 3082)
inactive: all other assays above

CC(C)(C)[C@@H](O)[C@@H](Cc1ccc(Cl)cc1)n1cncn1
active: CYP4A11 (gene 1579) 50 µM | [1] 7.74 µM | [6] 5.85 µM | [7] 50 µM | [8] 27.8 µM
not listed: [15] | HGF (gene 3082)
inactive: all other assays above

CC(=O)S[C@@H]1CC2=CC(=O)CC[C@]2(C)[C@H]2CC[C@@]3(C)[C@@H](CC[C@@]34CCC(=O)O4)[C@H]12
inactive: [2] | [3] | [4] | [13] | [14] | [15] | [16] | HGF (gene 3082)
active: CYP4A11 (gene 1579) 51.8 µM | [5] 0.387 µM | CYP3A5 (gene 1577) 50 µM | [7] 54.4 µM | [8] 50 µM | [9] 62.4 µM | [10] 69.5 µM | [11] 50 µM | [12] 32.7 µM | [17] 65.7 µM

CCCCC(CC)COC(=O)c1ccccc1C(=O)O (stereo not given)
active: CYP4A11 (gene 1579) 50.8 µM | [9] 50.8 µM
not listed: [1] | [6]
inactive: all other assays above

N#CSCSc1nc2ccccc2s1
active: CYP4A11 (gene 1579) 94.4 µM | [6] 64.3 µM | [7] 88.5 µM | [8] 90.5 µM | [10] 86 µM
inactive: all other assays above
